Screens as filed in PubChem.
This is a sample that favours compounds with a hit; in the whole collection about 3.5% have one here.
Anthrax LF prot: Bacillus anthracis LF protease inhibitors, primary screen, biochemical, multiplex microsphere, MLPCN library; Lethal factor (Bacillus anthracis), P15917; multiplex microsphere protease cleavage assay; inhibition, % at 10 µM; 360,000 tested, 0.12% active; further: plate controls were buffer without enzyme for full effect and enzyme alone for no effect
Target sequence (P15917 whole entry, looked up): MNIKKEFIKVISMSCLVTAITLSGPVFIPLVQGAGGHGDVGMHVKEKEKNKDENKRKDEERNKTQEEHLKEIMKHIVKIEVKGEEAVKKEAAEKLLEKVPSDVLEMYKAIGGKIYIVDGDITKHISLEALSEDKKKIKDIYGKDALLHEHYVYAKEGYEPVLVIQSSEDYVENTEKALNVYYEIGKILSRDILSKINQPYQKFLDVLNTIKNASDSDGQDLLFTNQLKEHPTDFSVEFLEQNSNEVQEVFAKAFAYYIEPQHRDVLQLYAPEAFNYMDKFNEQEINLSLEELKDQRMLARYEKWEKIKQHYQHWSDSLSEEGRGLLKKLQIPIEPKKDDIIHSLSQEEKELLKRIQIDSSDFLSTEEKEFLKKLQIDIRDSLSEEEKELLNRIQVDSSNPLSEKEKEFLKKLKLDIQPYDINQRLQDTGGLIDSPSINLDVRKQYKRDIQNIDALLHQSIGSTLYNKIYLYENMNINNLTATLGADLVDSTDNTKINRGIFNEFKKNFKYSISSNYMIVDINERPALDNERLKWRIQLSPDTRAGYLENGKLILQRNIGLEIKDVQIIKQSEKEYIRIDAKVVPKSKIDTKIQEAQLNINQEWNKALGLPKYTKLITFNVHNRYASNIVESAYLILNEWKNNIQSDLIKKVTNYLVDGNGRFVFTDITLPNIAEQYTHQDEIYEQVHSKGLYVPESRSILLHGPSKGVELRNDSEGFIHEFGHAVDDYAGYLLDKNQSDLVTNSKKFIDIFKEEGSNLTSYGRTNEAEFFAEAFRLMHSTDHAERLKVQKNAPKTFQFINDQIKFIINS
BoNT-F LC inh: BoNT/F light chain protease inhibitors, primary screen, biochemical, flow cytometry, MLPCN library | Botulinum neurotoxin type F light chain protease (Clostridium botulinum) | 360,000 tested, 0.22% active | AID 588497, 2011 | Multiplex microsphere protease cleavage assay | inhibition, % at 10 µM; in the data active means inhibition above about 35%, passing the limit was not always enough; inconclusive means no clear call, values can overlap the other calls; further: plate controls were buffer without enzyme for full effect and enzyme alone for no effect
BoNT-A LC inh2: BoNT/A light chain protease inhibitors, primary screen, biochemical, flow cytometry, MLPCN library | multiplex microsphere protease substrate cleavage | inhibition, % at 10 µM | Botulinum neurotoxin type A light chain protease (Clostridium botulinum A str. ATCC 3502) | 360,000 tested, 0.17% active; further: plate controls were buffer without enzyme for full effect and enzyme alone for no effect
Autofluor counter: flagged as autofluorescent in microsphere protease counterscreen. compound autofluorescence counterscreen, microsphere flow cytometry; stronger effect = higher value. fluorescence intensity (no concentration beside the values). 360,000 tested, 3.1% active. AID 624483; in the data active means fluorescence intensity above about 16000; inconclusive means no clear call, values can overlap the other calls
* = called active by the depositor; u = inconclusive. Unless noted, no stated cut-off is given here; in the data, active means inhibition above about 30%; inconclusive means no clear call, values can overlap the other calls; inactive means below that.

SMILES | Anthrax LF prot | BoNT-F LC inh | BoNT-A LC inh2 | Autofluor counter
Cc1noc(C)c1C(=O)Nc1ccc(F)cc1 | 0 | -5 | 0 | 2035
COc1cccc(NC(=O)Nc2cc(C)ccc2OC)c1 | -1 | -2 | 0 | 2413
Clc1ccc(COn2c(-c3ccc(Cl)cc3)nc3ccccc32)cc1 | 0 | -7 | u | 21296*
CC(C)n1cc(/C=C2\NC(=O)N(c3cccc(Cl)c3)C2=O)c2ccccc21 | -3 | -1 | u | 19627*
O=C(CSc1ccc(-c2ccc(Br)cc2)nn1)N1CCOCC1 | 3 | -1 | 0 | 3957
O=C(Nc1ccccc1)C1Cc2ccccc2CN1C(=O)c1ccco1 (centres undefined) | 14 | 3 | 1 | 8551
OCCN(Cc1ccccn1)Cc1ccccn1 | 1 | -8 | -2 | 5932
O=C(COC(=O)CSc1ccccc1)NC1CCS(=O)(=O)C1 (centres undefined) | -1 | -3 | 0 | 3073
O=C(O)c1cccc(CN2C(=O)c3ccccc3C2=O)c1 | 6 | 3 | -2 | 3183
CN(C)CCN1C(=O)c2oc3ccccc3c(=O)c2C1c1cccc(Br)c1 (centres undefined) | -1 | 2 | -1 | 11184
CC1(c2nnnn2Cc2ccccc2)CCC(=O)N1Cc1ccco1 (centres undefined) | -4 | -4 | -1 | 5817
O=C(C1CC2C=CC1C2)N1CCN(c2ccccc2)CC1 (centres undefined) | -3 | -10 | 0 | 4217
COc1cccc(-c2nnc3n2N=C(C(C)(C)C)CS3)c1 | 2 | -2 | 0 | 23357*
O=C(/C=C/Nc1cccc(C(F)(F)F)c1)C(F)(F)F | -1 | 1 | u | 20521*
COc1cc(C(=O)N2CCCCC2c2cc(C(=O)Nc3ccccc3)no2)cc(OC)c1C (centres undefined) | 0 | -11 | -1 | 3589
Cc1ccc(OCC2Cn3c(nc4c3c(=O)[nH]c(=O)n4C)O2)cc1 (centres undefined) | -2 | 3 | 2 | 20012*
Cc1ccc(C)c(S(=O)(=O)NCCN2CCOCC2)c1 | 10 | 1 | 3 | 3561
CCOC(=O)c1cn(CC)c2ccc(S(=O)(=O)N3CC(C)CC(C)C3)cc2c1=O (centres undefined) | 1 | -1 | -1 | 16593*
COc1ccccc1NC(=S)NC(=O)c1c(-c2ccccc2Cl)noc1C | -1 | -7 | 0 | 2747
COC(=O)CCCn1cc(CN2CC(N3CCN(Cc4ccccc4F)CC3)CS2(=O)=O)nn1 (centres undefined) | -3 | 3 | 0 | 5628
COc1cccc(CNC(=O)c2cccc(Br)c2)c1 | 0 | -11 | -1 | 2471
COc1ccccc1-c1cc(C(=O)Nc2cccnc2)no1 | -1 | 1 | 1 | 22187*
COc1ccccc1-c1nnc2sc(COc3ccccc3)nn12 | -12 | 11 | 8 | 20024*
CC(C(=O)NCC1(c2ccccc2)CCCC1)N1CCOCC1 (centres undefined) | 0 | 0 | -1 | 23756*
COC(=O)c1cn[nH]c1NC(=S)Nc1ccc(Cl)c(Cl)c1 | -6 | -9 | 0 | 9891
SMILES | Anthrax LF prot | BoNT-F LC inh | BoNT-A LC inh2 | Autofluor counter
CCCCCCCCSC1=CC(=O)C(OC)=C(OC)C1=O | 0 | -8 | 0 | 3683
Cc1nnc(C)n1/N=C/c1ccc(C(=O)O)cc1 | 3 | 1 | 0 | 22576*
CCCCC(=O)Nc1ccc(N2CCCC2)cc1 | -28 | -131 | 0 | 1448
CCn1c(SCC(=O)Nc2ccccc2C(=O)OC)nnc1-c1ccoc1C | -2 | -5 | 0 | 4111
CN(C)C(=O)Cn1c(=O)n(C)c2ccccc21 | -1 | 1 | 2 | 22347*
C/C(=N\O)c1ccc2c3ccccc3n(C)c2c1 | -4 | -8 | u | 21762*
Cc1ccc(S(=O)(=O)CCC(=O)OCC(=O)N2CCN(S(=O)(=O)c3ccc(Cl)cc3)CC2)cc1 | 0 | 2 | 2 | 5689
O=C(O)CCCC(=O)Nc1ccc(Br)cc1 | -1 | 0 | 0 | 23089*
Cc1[nH]n(-c2ccccc2)c(=O)c1C1(C(F)(F)F)C(=O)N(c2ccccc2)C2=C1C(=O)CC(C)(C)C2 (centres undefined) | -2 | 2 | u | 23155*
O=C(Nc1ncn[nH]1)c1ccc(Cl)c(S(=O)(=O)N2CCCCCC2)c1 | 3 | 0 | -1 | 16856*
